Bioassay records: PubChem BioAssay, Sanford-Burnham Center for Chemical Genomics
GRIN3A LBD mod = modulators (binders) of human NR3A ligand-binding domain; NR3A LBD differential scanning fluorimetry, Tm shift; 0% = protein alone, 100% = glycine-bound protein; Tm shift relative to glycine control, % at 25 µM; 2.5% of 340,000 active;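 active = melting temperature shift of at least 10% of the positive control shift, at one fixed dose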
FAS-TE inh = blocks the thioesterase domain of human fatty acid synthase. P49327. recombinant FAS-TE, OMFH fluorogenic substrate, fluorescence endpoint. inhibition, % at 15 µM. 0.67% of 360,000 active;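 active = compounds whose normalised, plate-corrected inhibition of enzyme fluorescence in the single-dose primary screen is 50% or more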
p-CIP stab down = p/CIP protein destabilization. F442A p/CIP-EGFP cells, EGFP fluorescence, 16 h. decrease of EGFP signal, % at 10 µM. Q05BA5. 0.01% of 290,000 active;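 active = EGFP signal decrease of at least 30% at 10 µM or well 3 SD below plate mean, unless failing retest; inactive = the rest, including hits failing retest or dose response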
MPTP block = blocks calcium-induced mitochondrial swelling; isolated mouse mitochondria, Ca2+ swelling absorbance, 30 min; inhibition, % at 10 µM; 1.4% of 360,000 active;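 active = inhibition of 50% or more, scaled per plate between neutral and stimulator controls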
beta cell repl = induces beta-cell replication in MIN6 cells | MIN6 cells proliferation, ATPlite luminescence, 48 h; cells starved in 0.2% serum; 100% = growth in 10% serum | proliferation, % at 10 µM | 0.29% of 330,000 active | AID 2380;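 active = compounds whose signal lies at least 3.5 SD above the mean of all wells on their plate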
Large screens that a line does not name were inactive. Sampled rows, rich in hits. Any-hit rate of the full collection: about 4.1%.

COc1ccc(-c2nnc(SCC(=O)Nc3ccc(Cl)cc3)n2C)cc1	none
CCN1C(=O)C(CC(=O)Nc2ccc(OC)cc2)N(CCc2ccccc2)C1=S (stereo not given)	none
COc1ccc(Nc2nnc(SC(C(=O)Nc3ccc(OC)c(Cl)c3)c3ccccc3)s2)cc1 (stereo not given)	GRIN3A LBD mod 25.2
COc1ccc2c(Cl)c(C(N)=O)sc2c1	GRIN3A LBD mod 34
CC(=O)c1cc2cccc(OC3(C)CCN(Cc4ccc5ccccc5c4)C3)c2o1 (stereo not given)	none (no result: GRIN3A LBD mod, p-CIP stab down, beta cell repl)
O=[N+]([O-])c1ccc(N2CCN(Cc3ccccc3)CC2)s1	none
O=C(Nc1ccc2nn(-c3ccccc3)nc2c1)c1cccs1	GRIN3A LBD mod 25
CCOC(=O)c1c(C)oc2c1c(CN1CCN(C(=O)OCC)CC1)c(O)c1ccccc12	GRIN3A LBD mod 10.2
Cc1cc(C)n2nc(C(=O)N/N=C/c3ccc(Cl)cc3)nc2n1	none
CCCCC(=O)NC(=S)Nc1ccc(NC(=O)C(C)C)c(OC)c1	none
N#CCOC(=O)[C@H](Cc1c[nH]c2ccccc12)NS(=O)(=O)c1ccc(Cl)cc1	GRIN3A LBD mod 29
CCc1nc2c(OCc3ccccc3C(=O)OC)cccn2c1N(C)C(=O)c1cccc(OC)c1	none (no result: GRIN3A LBD mod, p-CIP stab down, beta cell repl)
O=C(Nc1c2c(nn1-c1ccccc1)CS(=O)C2)c1ccco1 (stereo not given)	GRIN3A LBD mod 17.2
Cn1cc(C(=O)Nc2ccc(Cl)cc2)c(C(F)(F)F)n1	none
CCC(C)n1c(SCC(=O)Nc2ccccc2C(F)(F)F)nc2ccsc2c1=O (stereo not given)	none
O=C(CNc1cccc2ccccc12)N/N=C/c1ccc([N+](=O)[O-])cc1	GRIN3A LBD mod 14
O=c1oc2ccccc2c2oc3cc(O)c(O)cc3c12	none
CS(=O)(=O)c1nsc2nc(=O)c(/C=C3\C=Nc4ccccc43)c(N)n12	GRIN3A LBD mod 39
CCCCNC(=O)Nc1ccccc1C(=O)Nc1ccc(OC)cc1	GRIN3A LBD mod 11
COc1ccc(C(=O)NCCc2c[nH]c3ccccc23)cc1[N+](=O)[O-]	GRIN3A LBD mod 25
CC1(C(=O)NCc2ccccc2Br)CCN1Cc1csc2ccccc12 (stereo not given)	none (no result: GRIN3A LBD mod, p-CIP stab down, beta cell repl)
Cc1ccc(-c2csc(NC(=O)CSc3nc4ccccc4[nH]3)n2)cc1	GRIN3A LBD mod 20.5 (no result: beta cell repl)
CC(C)Oc1ccc(Br)cc1C(=O)N/N=C/c1c[nH]c2ccccc12	GRIN3A LBD mod 10.8
CC(=O)Nc1cccc(OCc2cccc([N+](=O)[O-])c2)c1	GRIN3A LBD mod 17 (no result: p-CIP stab down, beta cell repl)
N#CCc1ccc(NC(=O)Nc2cccc3ccccc23)cc1	GRIN3A LBD mod 21
CSc1nnc(-c2sc3cc(C(F)(F)F)cnc3c2-c2ccccc2)n1C	none
Nc1nc(Nc2ccccc2F)nc(N2CCOCC2)c1[N+](=O)[O-]	GRIN3A LBD mod 15.4
COc1ccc(OC)c(-c2cn(S(=O)(=O)c3ccccc3)nc2N)c1	GRIN3A LBD mod 17.4
CC1(C)CC(=O)C=C(NC2CCCCCCC2)C1	none
Cc1ccc(C(=O)Nc2cccc3cccnc23)cc1C	none
O=C(COC(=O)c1ccc2c(c1)C(=O)N(CCc1ccccc1)C2=O)Nc1ccc(OC(F)F)cc1	none
COc1ccc(NC(=S)NC(NC(C)=O)C(Cl)(Cl)Cl)c([N+](=O)[O-])c1 (stereo not given)	none
O=C(O)c1ccc(C=NN=C2c3ccccc3-c3ccccc32)cc1	GRIN3A LBD mod 28 (no result: p-CIP stab down, beta cell repl)
